Screening data from PubChem.
An excerpt weighted towards active compounds, which were near 3.1% of everything screened.
Tau fluor counter = Counterscreen qHTS for Inhibitors of Tau Fibril Formation, Fluorescence Polarization; Potency, µM (doses to about 57.7 µM), inactives show at the top dose activity change, negative = decrease; 280,000 compounds, 0.93% hits; tau K18 P301L Alexa594 fluorescence, heparin fibrillization; also: nearly all actives have a fitted effect of over 55% in size
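Human K18 P301L tau (15 uM unlabeled plus 0.24 uM Alexa 594-labeled, final) in 100 mM sodium acetate pH 7 was mixed with compound and 20 uM heparin and incubated 6 hr at 37 C.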
TRb-SRC2 inh = qHTS for Inhibitors of the Interaction of Thyroid Hormone Receptor and Steroid Receptor Coregulator 2. TRbeta-SRC2 peptide binding, fluorescence polarization; receptor liganded with 1 µM T3. Potency, µM (doses to about 106 µM), inactives show top-dose activity change, negative = inhibition, actives largely listed as inhibitors. 280,000 compounds, 0.065% hits;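 also: plate controls were bound peptide for no effect and peptide without receptor for full effect; nearly all actives have a fitted effect of over 50% in size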
Target sequence (P10828 whole entry, looked up): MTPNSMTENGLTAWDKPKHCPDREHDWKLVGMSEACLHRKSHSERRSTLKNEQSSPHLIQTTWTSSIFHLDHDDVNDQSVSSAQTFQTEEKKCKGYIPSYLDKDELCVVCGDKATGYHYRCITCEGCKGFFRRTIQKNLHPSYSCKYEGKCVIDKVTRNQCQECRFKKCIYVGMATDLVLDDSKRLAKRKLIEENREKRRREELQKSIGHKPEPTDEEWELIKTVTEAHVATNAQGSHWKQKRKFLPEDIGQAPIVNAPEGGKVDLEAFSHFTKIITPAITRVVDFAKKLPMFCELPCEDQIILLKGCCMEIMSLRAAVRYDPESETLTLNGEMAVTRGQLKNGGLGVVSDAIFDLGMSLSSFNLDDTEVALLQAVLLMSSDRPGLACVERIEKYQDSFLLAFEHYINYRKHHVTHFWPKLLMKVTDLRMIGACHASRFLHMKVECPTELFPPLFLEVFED
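Fluorescence polarization of 20 nM Texas Red SRC2 peptide (20-aa NR interaction domain) bound to 0.6 uM human TRb ligand-binding domain, with 1 uM T3, after 5 hr at ambient temperature; inhibition seen as decreased polarization.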
TR SRC2 fluor cs = Total Fluorescence Counterscreen for Inhibitors of the Interaction of Thyroid Hormone Receptor and Steroid Receptor Coregulator 2. Potency, µM (top dose mostly 106 µM), for the others: at the top dose fluorescence change, negative = quenching. TRb/SRC2 Texas Red total fluorescence interference. 280,000 compounds, 0.29% hits; active = well fitted curve in either direction with a large enough effect; inconclusive = small, poorly fitted or top-dose-only effect
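Flags fluorescent or light-absorbing compounds by total fluorescence, S + 2P, at 555 nm excitation and 632 nm emission. Mixture: 20 nM Texas Red SRC2 peptide, 0.6 uM human TRb LBD, 1 uM T3, 5% DMSO; compound exposure 5 h at ambient temperature.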
Tau fibril FP = qHTS for Inhibitors of Tau Fibril Formation, Fluorescence Polarization. AID 1468, 2008. Microtubule-associated protein tau (Homo sapiens), P10636. Potency, µM (top dose mostly 57.7 µM), for inactives: at the highest dose activity, negative = inhibition, most hits filed as inhibitors. K18 P301L tau heparin fibrillization, Alexa594 FP, 6 h. 280,000 compounds, 0.39% hits; also: nearly all actives have a fitted effect of over 55% in size
Target sequence (P10636 561-689 P618L limits assumed): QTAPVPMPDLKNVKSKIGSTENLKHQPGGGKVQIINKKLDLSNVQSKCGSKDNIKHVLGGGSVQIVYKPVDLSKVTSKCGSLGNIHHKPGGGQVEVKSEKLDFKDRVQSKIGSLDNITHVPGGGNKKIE
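Heparin (20 uM) drove fibril formation of recombinant tau K18 P301L, 15 uM unlabeled with 0.24 uM Alexa 594 label, for 6 hr at 37 C in 100 mM sodium acetate pH 7. Fluorescence polarization (555/632 nm) read 1 hr after 30 uM ThT.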
Tau fibril ThT = qHTS for Inhibitors of Tau Fibril Formation, Thioflavin T Binding | recombinant tau K18 P301L (four-repeat tau fragment), heparin-induced fibrillization, ThT fluorescence | 270,000 compounds, 2.1% hits | Potency, µM (doses to about 57.4 µM), for the others: at the top dose activity, negative = inhibition, actives largely listed as inhibitors | Microtubule-associated protein tau (Homo sapiens), P10636 | AID 1460, 2008; also: nearly all actives have a fitted effect of over 55% in size
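Aggregation was driven by heparin (20 uM final) acting on recombinant tau […] bearing P301L in 100 mM sodium acetate pH 7; fibrils were detected with Thioflavin T.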
RGS12 GoLoco inh = qHTS Assay for Inhibitors of RGS12 GoLoco Motif Activity (Red Fluorophore). Guanine nucleotide-binding protein G(i) subunit alpha-1 (Homo sapiens), P63096. Gai1:RGS12 GoLoco peptide FP, rhodamine, 10 min. Potency, µM (doses to about 61.6 µM), for inactives: at the highest dose activity, negative = inhibition, usual class: inhibitors. 230,000 compounds, 0.44% hits; active = well fitted inhibition curve with a large enough effect, not every such curve was filed as active; inactive = no such curve, though single readings can be large or run the other way; also: nearly all actives have a fitted effect of over 30% in size
* hit, by the source's call; ? = inconclusive; . = not tested or not shown; [ ] = dose if it differs, or a comment. Unless noted, calls follow the shape of the dose curve; as a rule, active = well fitted curve in the direction sought with a large enough effect; inconclusive = small, poorly fitted or top-dose-only effect, or another doubt; inactive = no such curve, though single readings can be large; an effect the other way counts as inactive or inconclusive. Unless noted, % is scaled to controls: 0 for no effect and ±100 for the full control effect; potency is read from the fitted curve at half-maximal effect.

SMILES	Tau fluor counter	TRb-SRC2 inh	TR SRC2 fluor cs	Tau fibril FP	Tau fibril ThT	RGS12 GoLoco inh
COC(=O)c1ccc(Nc2cc(C)nc(-c3ccccc3O)n2)cc1	?	-12%	-2%	?	1%	3%
CC(=C\c1ccco1)/C=C1/SC(=S)N(CC(=O)O)C1=O	?	-4%	-1%	?	4µM*	1%
Cc1ccc(/C=C/C(=O)c2ccc(N3CCOCC3)cc2)s1	?	-2%	-15%	-1%	7.1µM*	41%
CC(C(=O)NCCN1C(=O)S/C(=C\c2cccs2)C1=O)N1C(=O)c2ccccc2C1=O (stereo not drawn)	-4%	-3%	0%	-7%	-8%	-18%
CCc1ccc2occ(CC(=O)Nc3c(C(=O)Nc4ccc(C)cc4)oc4ccccc34)c2c1	-26%	-24%[53 µM]	1122µM*[quencher]	?	1%	.
COc1ccc(OC)c(NS(=O)(=O)c2ccc3[nH]c4c(c3c2)CCCCC4)c1	11µM*[quencher]	-4%	-1%	3%	-2%	.
c1ccc(N2CCN(c3nc(NCc4ccco4)c4ccccc4n3)CC2)cc1	25µM*[quencher]	-6%	-5%	3%	?	0%
CC[n+]1cc(-c2ccccc2)nc(N2CCOCC2)n1	-12%	2%	-1%	?	-22%	7.1µM*
Cc1ccccc1NC(=O)c1ccc(S(=O)(=O)N(C)C)cc1	0%	10%	-5%	4%	-7%	-9%
CCOc1cc(CNc2ccc(O)cc2)ccc1OCc1ccc(Cl)cc1Cl	?	28µM*	19%	22µM*	13µM*	-29%
Cn1c(-c2ccccc2)c(C=O)c2ccccc21	-9%	-5%	-1%	1%	-8%	-19%
C/C(O)=C(\N=Nc1cc(C)ccc1O)C(N)=O	?	0%	0%	13%	10µM*	5%
Oc1ccc(N=C/C=C/c2cccc(Br)c2)cc1-c1nc2ccccc2s1	?	-4%	0%	-15%	6.3µM*	88%
CCCCCCNC(=O)N[C@H](C(=O)NCCC[C@H]1CN2C(=NC[C@H]2C)N1CCC(c1ccccc1)c1ccccc1)C(C)O (stereo partly drawn)	-4%	4%	1%	-7%	-16%	10µM*
CC1CCN(CCCCOc2ccc([N+](=O)[O-])cc2)CC1	-8%	-3%	-6%	-4%	-5%	.
O=C(NC(Cc1ccccc1)C(=O)O)C1CCCCC1 (stereo not drawn)	-7%	0%	1%	-2%	-11%	-11%
CCOc1ccccc1NS(=O)(=O)c1ccc2[nH]c3c(c2c1)CCCCC3	?	0%	0%	-8%	4%	.
COc1cc(/C=N/N=C2/C(=O)Nc3ccccc32)ccc1O	?	-3%	-9%	7%	11µM*	5%
Cn1c(=O)c2c(-c3ccc(Br)cc3)n(CCc3ccccc3)cc2n(C)c1=O	-19%	-2%	-3%	-4%	?	.
Nc1ccc(N)c(C(=O)O)c1	?	-18%	?	?	14µM*	16µM*
O=C(CSc1ncc(-c2ccccc2)[nH]1)Nc1cccc(C(F)(F)F)c1	16µM*[quencher]	-1%	-1%	?	-16%	.
C/C=C/c1ccc(OCC(=O)O)c(OC)c1	-2%	-6%	-4%	-3%	-8%	3%
COc1cc(OC)cc(OC)c1	-5%	1%	-1%	-3%	1%	18µM*
COc1ccc(OC)c([C@@H]2Nc3ccc(C(=O)O)cc3[C@@H]3C=CC[C@@H]32)c1	-11%	5%	0%	5%	?	.
COc1cc(OC)cc(C(=O)NC(=S)NNC(=O)Cc2cccs2)c1	-9%	?	0.32µM*[quencher]	-10%	-3%	-5%
SMILES	Tau fluor counter	TRb-SRC2 inh	TR SRC2 fluor cs	Tau fibril FP	Tau fibril ThT	RGS12 GoLoco inh
Cc1cc(N/N=C/c2ccc(O)cc2O)nc(-c2ccccc2O)n1	?	4%	-4%	?	?	-4%
CC(=O)Nc1nc(S(=O)(=O)c2ccc(C)cc2)c(Cl)s1	-14%	-17%	-4%	-14%	-18%	2%
CCOC(=O)C1=C(C)NC(=O)CC1c1cc2c(cc1[N+](=O)[O-])OCO2 (stereo not drawn)	?	?	?	?	22µM*	-35%
CC(C)CN(CC(C)C)S(=O)(=O)N1CCC(C(=O)N2CCc3ccccc3C2)CC1	-5%	-3%	-2%	6%	-6%	2%
CN(c1ccccc1)S(=O)(=O)c1cccc(NC(=O)c2ccc3ncsc3c2)c1	16µM*[quencher]	0%	-3%	?	-7%	3%
O=C(O)c1cc(N/N=C/c2ccc(OCc3ccccc3)cc2)ccc1Cl	-1%	-8%	-3%	4%	0%	-4%
CC(C)c1ccc(N2C(=O)/C(=C/N(C)C)SC2=S)cc1	?	?	28µM*[fluorescent]	?	.	-183%
O=C(O)c1ccc(SSc2ccc(C(=O)O)cn2)nc1	.	.	.	.	.	0%[14.2 µM]
CCOC(=O)C1(Cc2ccc(OC)cc2)CCN(C(=O)C2CC(=O)N(C3CC3)C2)CC1 (stereo not drawn)	-1%	-4%	3%	2%	-7%	2%
N#C/C(=C/c1ccc(-c2ccc(S(N)(=O)=O)cc2)o1)c1nc2ccccc2s1	?	-2%	5%	-4%	11µM*	65%
COC(=O)c1c(C)sc(-c2c(-c3ccc4c(c3)OCCO4)[nH]c3c2c(=O)n(C)c(=O)n3C)c1O	?	4%	-6%	?	0%	.
CCCCN(Cc1ccccc1)S(=O)(=O)c1ccc2c(c1)CCN2C(=O)C1CCC1	-11%	-13%	-1%	-5%	-9%	.
COC(=O)C1=CN(c2cccc(C)c2)C=C(C(=O)OC)C1c1cc(OC)c(O)c([N+](=O)[O-])c1	?	0%	-3%	13%	16µM*	8%
COc1ccc(/C(C#N)=C/c2ccccn2)cc1	-26%	6%	-3%	-5%	?	-16%
COC(=O)c1sc2cc(C(F)(F)F)cnc2c1-c1ccccc1	-21%	3%	-1%	-6%	-17%	-4%
